Screening results (PubChem BioAssay)
Hits are enriched below; roughly 1.6% of the tested compounds scored in any of these assays.
KCNQ2 inh: inhibitors of rat KCNQ2 potassium channel | O88943 | CHO-K1 KCNQ2, FluxOR thallium flux, 20 min; stronger effect = lower value | B-score at 10 µM | actives 1.1% (n = 310,000) | AID 2156;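 active means fluorescence ratio B-score at most minus 3 library SDs, with starting brightness B-score within 2 library SDs, cut at about -5.5 in these data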
KCNQ2 pot: potentiators of rat KCNQ2 potassium channel; CHO-K1 KCNQ2, FluxOR thallium flux fluorescence; stronger effect = higher value; O88943; AID 2239; actives 0.54% (n = 310,000); B-score at 10 µM;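 active means fluorescence ratio B-score at least 3 SD of library B-scores, with initial fluorescence B-score within 3 of them, cut at about 5.3 in these data; same plate scores as AID 2156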;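 further: B-score of peak minus minimum over baseline fluorescence ratio after K+ and Tl+ stimulus; positive B-score means potentiation of KCNQ2 with more thallium influx and brighter signal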
KCNQ2 inh conf: confirmation of rat KCNQ2 potassium channel inhibitors | KCNQ2-expressing cells, thallium flux, inhibition; stronger effect = lower value | shares compounds with KCNQ2 inh | activity change, negative = inhibition, % at 10 µM | actives 57% (n = 1,000)
KCNQ1 spec: selectivity of KCNQ2 inhibitors against human KCNQ1; shares compounds with KCNQ2 inh; KCNQ1-expressing cells, FluxOR thallium flux fluorescence; stronger effect = lower value; activity change, negative = inhibition, % at 10 µM; actives 15% (n = 1,000);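 active means activity change at least 3 SD of negative controls below their mean in both duplicate wells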;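 further: CHO cells stably transfected with KCNQ1 and depolarized by potassium stimulus; peak minus minimum fluorescence over baseline after thallium addition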
Target sequence (P51787 whole entry, looked up): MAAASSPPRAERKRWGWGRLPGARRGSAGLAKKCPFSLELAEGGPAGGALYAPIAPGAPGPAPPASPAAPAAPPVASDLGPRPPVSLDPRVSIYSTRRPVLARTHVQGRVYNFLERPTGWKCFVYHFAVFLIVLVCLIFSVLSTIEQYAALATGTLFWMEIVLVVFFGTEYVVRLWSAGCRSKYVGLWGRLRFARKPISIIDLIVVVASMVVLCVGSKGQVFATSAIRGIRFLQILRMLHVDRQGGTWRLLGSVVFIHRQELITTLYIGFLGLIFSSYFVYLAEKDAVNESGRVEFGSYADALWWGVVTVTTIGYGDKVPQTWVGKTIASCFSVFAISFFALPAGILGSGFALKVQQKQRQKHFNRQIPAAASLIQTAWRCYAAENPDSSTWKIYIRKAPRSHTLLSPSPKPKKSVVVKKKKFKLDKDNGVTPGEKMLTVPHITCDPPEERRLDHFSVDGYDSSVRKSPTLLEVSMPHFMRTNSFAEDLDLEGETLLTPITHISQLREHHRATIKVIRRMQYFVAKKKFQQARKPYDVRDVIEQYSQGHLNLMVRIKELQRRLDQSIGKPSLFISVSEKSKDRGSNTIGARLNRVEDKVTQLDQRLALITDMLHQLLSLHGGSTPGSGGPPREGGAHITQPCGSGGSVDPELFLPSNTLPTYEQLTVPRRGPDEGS
CHO parental ctr: counter-screen for KCNQ2 inhibitors: effect in parental CHO cells; shares compounds with KCNQ2 inh; thallium flux counter-screen; stronger effect = lower value; activity change, % at 10 µM; actives 14% (n = 1,000); AID 493029
KCNQ2 patch conf: blocks rat KCNQ2 current in automated patch clamp; KCNQ2-expressing cells; actives 49% (n = 550); calls only at 10 µM; shares compounds with KCNQ2 inh
A number is an active result. Unless noted, how the calls were made is not given here.

Results for COc1ccc(-c2n[nH]c(C)c2-c2cnn(-c3ccccc3)c2)c(O)c1 ?
KCNQ2 inh: -8; KCNQ2 pot: inactive; KCNQ2 inh conf: inactive; KCNQ1 spec: inactive; CHO parental ctr: inactive

What do the screens show for `Cc1cccc(C)c1OCc1cc(C(=O)N2CCC(c3ccccc3)CC2)no1`?
KCNQ2 inh: -9.2; KCNQ2 pot: inactive; KCNQ2 inh conf: -24%; KCNQ1 spec: inactive; CHO parental ctr: inactive; KCNQ2 patch conf: active

How did CC(C)=CC(=O)OCC(=O)NC1CCCc2ccccc21 (configuration not stated) do in these assays?
KCNQ2 inh: -6.7; KCNQ2 pot: inactive; KCNQ2 inh conf: inactive; KCNQ1 spec: inactive; CHO parental ctr: inactive

What do the screens show for `CCOC(=O)N1CCC(NC(=O)c2ccccc2C(=O)O)CC1`?
KCNQ2 inh: inactive; KCNQ2 pot: inactive

What do the screens show for `COc1ccc2nc(SCC(=O)Nc3ccc(S(=O)(=O)N4CCCC4)cc3)c(C#N)cc2c1`?
KCNQ2 inh: inactive; KCNQ2 pot: inactive

Results for COc1ccc(OC)c(C(=O)NC(CC(N)=O)c2ccc(N3CCC(Cc4ccccc4)CC3)c([N+](=O)[O-])c2)c1 (configuration not stated) ?
KCNQ2 inh: inactive

How did C=CCn1c(SCC(=O)c2cccs2)nc2sc(C)c(C)c2c1=O do in these assays?
KCNQ2 inh: inactive

Results for CC1CCN(c2oc(-c3ccccc3Cl)nc2C#N)CC1 ?
KCNQ2 inh: inactive

Results for O=C(Nc1ccc(N2CCOCC2)cc1)c1cc(-c2ccncc2)nc2ccccc12 ?
KCNQ2 inh: inactive

How did CC(=O)Nc1cccc(NC(=O)C(=O)c2cn(CC(=O)N3CCCCC3)c3ccccc23)c1 do in these assays?
KCNQ2 inh: inactive; KCNQ2 pot: inactive

Results for O=C(Cn1ccc(C(F)(F)F)n1)N=Nc1c(O)[nH]c2ccc(Br)cc12 ?
KCNQ2 inh: -9.29; KCNQ2 pot: inactive; KCNQ2 inh conf: -27.0%; KCNQ1 spec: inactive; CHO parental ctr: inactive; KCNQ2 patch conf: active

What do the screens show for `CN1CCN(c2nc(-c3cccnc3)nc3ccccc23)CC1`?
KCNQ2 inh: inactive; KCNQ2 pot: inactive

How did Cc1ccsc1/C=N/n1c(-c2ccccn2)n[nH]c1=S do in these assays?
KCNQ2 inh: inactive; KCNQ2 pot: inactive

What do the screens show for `Cc1cccc(-n2nnnc2SCc2csc(-c3ccccc3)n2)c1`?
KCNQ2 inh: -7.15; KCNQ2 pot: inactive; KCNQ2 inh conf: -32.0%; KCNQ1 spec: inactive; CHO parental ctr: inactive; KCNQ2 patch conf: active

How did COc1ccc(OC)c(CCNC(=O)CN2C(=O)CCSc3ccccc32)c1 do in these assays?
KCNQ2 inh: inactive

What do the screens show for `CCCn1c(=S)[nH]c2ccccc2c1=O`?
KCNQ2 inh: inactive; KCNQ2 pot: inactive

Results for CC(=O)Nc1ccc(Cl)cc1C(=O)O ?
KCNQ2 inh: inactive; KCNQ2 pot: inactive

How did O=S(=O)(C/C(=C/CO)S(=O)(=O)c1ccccc1)c1ccccc1 do in these assays?
KCNQ2 inh: -8; KCNQ2 pot: inactive; KCNQ2 inh conf: inactive; KCNQ1 spec: inactive; CHO parental ctr: inactive

What do the screens show for `O=C(NCC(c1cccs1)N1CCOCC1)c1ccc(Cl)s1` (configuration not stated)?
KCNQ2 inh: -9.7; KCNQ2 pot: inactive; KCNQ2 inh conf: inactive; KCNQ1 spec: inactive; CHO parental ctr: inactive

How did O=C(Nc1ccc(F)cc1)c1sc(Cl)nc1-c1ccccc1 do in these assays?
KCNQ2 inh: inactive

How did CC1CCCN(C(=O)N2c3ccccc3Sc3ccccc32)C1 (configuration not stated) do in these assays?
KCNQ2 inh: -6.9; KCNQ2 pot: inactive; KCNQ2 inh conf: -15%; KCNQ1 spec: inactive; CHO parental ctr: inactive; KCNQ2 patch conf: inactive

Results for C=CCn1c(SCC(=O)c2cc(C)n(C(C)COC)c2C)nc2sc(C)c(C)c2c1=O (configuration not stated) ?
KCNQ2 inh: -10.8; KCNQ2 pot: inactive; KCNQ2 inh conf: inactive; KCNQ1 spec: inactive; CHO parental ctr: inactive

What do the screens show for `CN1CCN(C(=S)NC(=O)c2ccccc2Br)CC1`?
KCNQ2 inh: inactive

Results for COC(=O)[C@@H]1CCCN1Cc1nc(Cc2ccccc2F)no1 ?
KCNQ2 inh: inactive

How did O=C(c1ccc2ccccc2c1)N1CCCCC1 do in these assays?
KCNQ2 inh: inactive; KCNQ2 pot: inactive

Results for O=[N+]([O-])c1ccc(CN2CCN(c3ccc([N+](=O)[O-])cc3)CC2)cc1 ?
KCNQ2 inh: inactive

Results for CC(C)c1ccc2c(c1)C(N1CCNCC1)Cc1ccc(F)cc1S2 (configuration not stated) ?
KCNQ2 inh: -9.69; KCNQ2 pot: inactive; KCNQ2 inh conf: -38.5%; KCNQ1 spec: -36.5%; CHO parental ctr: -31.0%; KCNQ2 patch conf: inactive

What do the screens show for `COc1ccc(C(=O)N(CCc2ccccc2)Cc2ccccc2)cc1S(=O)(=O)N1CCOCC1`?
KCNQ2 inh: inactive

What do the screens show for `COCCCNC(=O)CN(c1cc(Cl)ccc1OC)S(C)(=O)=O`?
KCNQ2 inh: inactive

How did CCN(CC)C(=S)NC(=O)Cc1ccccc1 do in these assays?
KCNQ2 inh: inactive

Results for Cc1c(Cl)cccc1NC(=S)N1CCC(C(N)=O)(N2CCCCC2)CC1 ?
KCNQ2 inh: inactive

How did Cc1ccc2c(c1)C(c1ccncc1)=NNC(c1ccccc1)=N2 do in these assays?
KCNQ2 inh: inactive

What do the screens show for `Cc1cc(N2CCOCC2)nc(NCc2ccccc2)n1`?
KCNQ2 inh: inactive; KCNQ2 pot: inactive

What do the screens show for `CCC(C)(C)n1nnnc1C(C(C)C)N(Cc1cccnc1)Cc1ccco1` (configuration not stated)?
KCNQ2 inh: inactive

What do the screens show for `COc1ccc(CN(C)CC(O)COc2ccc(-c3ccccc3)cc2)cc1OC` (configuration not stated)?
KCNQ2 inh: inactive; KCNQ2 pot: inactive

What do the screens show for `COc1cccc2c1OCC/C2=N\NC(=O)COc1ccc(C)cc1`?
KCNQ2 inh: inactive; KCNQ2 pot: inactive

What do the screens show for `COc1cc2cc(C(c3nnnn3C3CCCCC3)N(C)C3CCCCC3)c(=O)[nH]c2cc1OC` (configuration not stated)?
KCNQ2 inh: -11; KCNQ2 pot: inactive; KCNQ2 inh conf: inactive; KCNQ1 spec: inactive; CHO parental ctr: inactive

How did c1ccc(CCNc2nc(-c3ccccn3)nc3ccccc23)cc1 do in these assays?
KCNQ2 inh: -8.57; KCNQ2 pot: inactive; KCNQ2 inh conf: -29.0%; KCNQ1 spec: inactive; CHO parental ctr: inactive; KCNQ2 patch conf: inactive

How did Cc1ccc(-c2nnc(N3CCN(C(=O)COc4ccccc4)CC3)c3ccccc23)cc1 do in these assays?
KCNQ2 inh: -7.6; KCNQ2 pot: inactive; KCNQ2 inh conf: -27%; KCNQ1 spec: inactive; CHO parental ctr: inactive; KCNQ2 patch conf: active
